{"source": "PubChem BioAssay AID720568", "about": "(Broad Institute, 2013)", "note": "Measured potencies and affinities stand elsewhere. Activity calls are given as the source filed them. No rule for the calls is given here.", "data": [{"assay": "toxicity toward HepG2 hepatoma cells – cell-based, dry powder samples, cytotoxicity control, dose response (AID 720568)", "details": "plate reader; series mostly up to 15 µM", "values": [{"smiles": "COc1ccccc1CSc1nnc(-c2ccccc2)o1", "outcome": "inactive"}, {"smiles": "CCN(CC)CCCNc1nc2cc(OC)c(OC)cc2c2nc(-c3ccccc3)nn12", "outcome": "inactive"}, {"smiles": "CCOC(=O)c1ccc(Oc2cc(C)nc(SC)n2)cc1", "outcome": "inactive"}, {"smiles": "Cc1cccc(C)c1OCCNC(=O)C(=O)NCc1ccco1", "outcome": "inactive"}, {"smiles": "COc1ccc2c(COC(=O)c3cccc(S(=O)(=O)NCC(C)C)c3)cc(=O)oc2c1", "outcome": "inactive"}, {"smiles": "CCCNS(=O)(=O)c1cccc(C(=O)OCc2cc(=O)oc3cc(OC)ccc23)c1", "outcome": "inactive"}, {"smiles": "COc1cc(Nc2c3c(nc4ccccc24)CCCC3)cc(OC)c1OC", "outcome": "inactive"}, {"smiles": "CCOC(=O)COc1cccc2c(=O)n(CC(=O)NCc3ccccc3)ccc12", "outcome": "inactive"}, {"smiles": "Brc1ccc(CSc2nnc(-c3ccccc3)o2)cc1", "outcome": "inactive"}, {"smiles": "Cc1cc(C)cc(C(=O)N2CC(=O)Nc3ccccc32)c1", "outcome": "inactive"}, {"smiles": "C/C(=N\\NC(=O)c1c([N+](=O)[O-])c(C)nn1C)c1ccc(NC(=O)C2CCCC2)cc1", "outcome": "inactive"}, {"smiles": "CC(=O)N1CCC(=O)c2cc3ccccc3cc21", "outcome": "inactive"}, {"smiles": "COC(=O)c1cn(C(=O)c2ccc(OC)cc2)c2ccccc12", "outcome": "inactive"}, {"smiles": "O=C(Cc1ccccc1)c1nnc(-c2ccccc2)o1", "outcome": "inactive"}, {"smiles": "Cc1ccc(Oc2ccc(S(=O)(=O)N3CCOCC3)cc2C(N)=O)c(-n2nc3ccccc3n2)c1", "outcome": "inactive"}, {"smiles": "CC(=O)c1cccc(NC(=O)CSc2ncc(C(=O)Nc3ccccc3)c(=O)n2C)c1", "outcome": "inactive"}, {"smiles": "COc1ccccc1-c1nnc(SCc2ccccc2)o1", "outcome": "inactive"}, {"smiles": "CCN(CC)CCC(=O)Nc1cccc2c1C(=O)c1ccccc1C2=O", "outcome": "inactive"}, {"smiles": "CCOc1ccc(NC(=O)c2cc(OC)nc3ccccc23)cc1", "outcome": "inactive"}, {"smiles": "CCCCOc1ccccc1C1CC(=O)NC2=C1C(=O)CCC2", "note": "(stereo not drawn)", "outcome": "inactive"}, {"smiles": "CCOc1ccc(S(=O)(=O)NCc2ccccn2)cc1NC(=O)c1ccccc1F", "outcome": "inactive"}, {"smiles": "Cc1cc(=O)[nH]c(N/N=C/c2cc(C)n(CC(F)(F)F)c2C)n1", "outcome": "inactive"}, {"smiles": "Cc1[nH][nH]c(=O)c1C(c1ccc(-c2ccc(Cl)c(Cl)c2)o1)c1c(C)[nH][nH]c1=O", "outcome": "inactive"}, {"smiles": "Cc1ccc(CCC(=O)Nc2ncc(Cc3cc(Cl)ccc3Cl)s2)o1", "outcome": "inactive"}, {"smiles": "COc1cc(-c2nnc(SCC3(c4ccc(Br)cc4)OCCO3)o2)cc(OC)c1OC", "outcome": "inactive"}, {"smiles": "Cc1cc(NC(=O)CSc2nc(-c3ccco3)cc(C(F)(F)F)n2)no1", "outcome": "inactive"}, {"smiles": "Cc1cc(C)nc(/N=C(\\N)Nc2ccc(OCc3ccccc3)cc2)n1", "outcome": "inactive"}, {"smiles": "CCCOC(=O)c1[nH]c2c(c1C)C(=O)CC(c1cccs1)C2", "note": "(stereo not drawn)", "outcome": "inactive"}, {"smiles": "COc1cccc(N2CCN(C(=O)c3ccc(CS(=O)c4ccc(C)cc4)o3)CC2)c1", "note": "(stereo not drawn)", "outcome": "inactive"}, {"smiles": "CCC1=Nc2cc(C(=O)NCCCOC)ccc2Sc2ccccc21", "outcome": "inactive"}, {"smiles": "Cc1ccc(C(=O)c2cc([N+](=O)[O-])ccc2N2CCOCC2)cc1C", "outcome": "inactive"}, {"smiles": "O=C(N/N=C/c1ccc(Cl)cc1)c1sccc1OCc1ccc(F)cc1", "outcome": "inactive"}, {"smiles": "CCn1c2ccccc2c2cc(NC(=O)c3cc(OC)c(OC)c(OC)c3)ccc21", "outcome": "inactive"}, {"smiles": "Cc1ccc(/C=N/NC(=O)C2COc3ccccc3O2)s1", "note": "(stereo not drawn)", "outcome": "inactive"}, {"smiles": "COc1ccc(NC(=O)C(=O)c2cn(CC(=O)N3CCCC3)c3ccccc23)cc1", "outcome": "inactive"}, {"smiles": "COc1ccccc1OCC(=O)NNC(=O)c1ccoc1C", "outcome": "inactive"}, {"smiles": "Cc1cnc(NC(=O)c2cc(S(=O)(=O)N(C)C)ccc2N2CCCC2)s1", "outcome": "inactive"}, {"smiles": "COc1ccc(-c2nnc(SCc3ccccc3)o2)cc1", "outcome": "inactive"}]}]}
